Inconclusive results are not listed. Calls of active or inactive are those of the source. Calls follow the shape of the dose curve; as a rule, active = well fitted curve in the direction sought with a large enough effect; inconclusive = small, poorly fitted or top-dose-only effect, or another doubt; inactive = no such curve, though single readings can be large; an effect the other way counts as inactive or inconclusive.
Columns and labels:
[1] = system: MCC-13; assay: qHTS assay to identify novel small-molecules to repurpose for Merkel cell carcinoma treatment (AID 1296009); conditions: MCC and control cell lines, CellTiter-Glo viability, 72 h; series mostly up to 46 µM; also: nearly all actives have a fitted effect of over 60% in size
Method in brief: (§1)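 Cells exposed to NPC (8-point) and MIPE (11-point) compound dilutions for 72 hr at 37 degree celsius; viability read by CellTiter-Glo luminescence, normalized to no-cell and DMSO in-plate controls.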

[2] = system: MCC-26; assay: as above; conditions: MCC and control cell lines, CellTiter-Glo viability, 72 h; series mostly up to 46 µM
Method in brief: as §1

[3] = system: MKL-1; assay: as above; conditions: MCC and control cell lines, CellTiter-Glo viability, 72 h; series mostly up to 46 µM
Method in brief: as §1

[4] = system: MKL-2; assay: as above; conditions: MCC and control cell lines, CellTiter-Glo viability, 72 h; series mostly up to 46 µM
Method in brief: as §1

[5] = system: NIH3T3; assay: as above; conditions: MCC and control cell lines, CellTiter-Glo viability, 72 h; at 44.8 µM (top of the series) unless noted
Method in brief: as §1

[6] = system: UISO; assay: as above; conditions: MCC and control cell lines, CellTiter-Glo viability, 72 h; series mostly up to 46 µM
Method in brief: as §1

[7] = system: WaGa; assay: as above; conditions: MCC and control cell lines, CellTiter-Glo viability, 72 h; series mostly up to 46 µM
Method in brief: as §1

[8] = system: C33A; assay: Primary qHTS to identify gynecologic anti-cancer compounds using libraries of approved drugs and bioactive compounds (AID 1345084); conditions: Gynecologic cancer cell panel viability, ATPlite luminescence, 48 h; series mostly up to 57.5 µM; also: nearly all actives have a fitted effect of over 55% in size
Method in brief: (§2)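 Cells, 1,000 per well, plated 16 h, then exposed 48 h at 37 C to compounds. Viability by ATPlite luminescence after 15 min at room temperature.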

[9] = system: CAOV3; assay: as above; conditions: Gynecologic cancer cell panel viability, ATPlite luminescence, 48 h; series mostly up to 57.5 µM
Method in brief: as §2

[10] = system: CASKI; assay: as above; conditions: Gynecologic cancer cell panel viability, ATPlite luminescence, 48 h; series mostly up to 57.5 µM
Method in brief: as §2

Measured: Potency

O=C(O)CCn1c2c(c3ccccc31)C[C@H](NS(=O)(=O)c1ccc(F)cc1)CC2
inactive: all assays above

CC(C)(Sc1cc(C(C)(C)C)c(O)c(C(C)(C)C)c1)Sc1cc(C(C)(C)C)c(O)c(C(C)(C)C)c1
inactive: all assays above

NCCCC(O)(P(=O)(O)O)P(=O)(O)O
inactive: all assays above

CC(C)OC(=O)C(C(=O)OC(C)C)=C1SC=CS1
inactive: all assays above

CCC(=O)O[C@]1(C(=O)CCl)[C@@H](C)C[C@H]2[C@@H]3CCC4=CC(=O)C=C[C@]4(C)[C@@]3(F)[C@@H](O)C[C@@]21C
inactive: all assays above

O=C(O)CSCC(=O)NC1CCSC1=O (configuration not stated)
inactive: all assays above

COC(c1ccccc1)(c1ccccc1)[C@H](Oc1nc(C)cc(C)n1)C(=O)O
inactive: all assays above

COc1c(N2CCNC(C)C2)c(F)cc2c(=O)c(C(=O)O)cn(C3CC3)c12 (configuration not stated)
inactive: all assays above

CCn1cc(C(=O)O)c(=O)c2cc(F)c(N3CCNCC3)nc21
inactive: all assays above

CC(=O)[C@H]1CC[C@H]2[C@@H]3CC=C4C[C@@H](O)CC[C@]4(C)[C@H]3CC[C@]12C
inactive: all assays above

COCCCOc1cc(C[C@@H](C[C@H](N)[C@@H](O)C[C@H](C(=O)NCC(C)(C)C(N)=O)C(C)C)C(C)C)ccc1OC
inactive: all assays above

CNC1CCCN(c2c(F)cc3c(=O)c(C(=O)O)cn(C4CC4)c3c2OC)C1 (configuration not stated)
inactive: all assays above

Nc1ccc(S(=O)(=O)Nc2ccccn2)cc1
inactive: all assays above

CN(Cc1cc(Br)cc(Br)c1N)C1CCCCC1
inactive: all assays above

CCN(CC)CCn1c(=O)c(Cc2ccc(OC)cc2)nc2ccccc21
not listed: [8] | [9] | [10]
inactive: all other assays above

CCCN[C@H]1CCc2nc(N)sc2C1
not listed: [5]
inactive: all other assays above

O=C(O)C1CCCN(CCC=C(c2ccccc2)c2ccccc2)C1 (configuration not stated)
inactive: [1] | [2] | [3] | [4] | [6] | [7]

CS(=O)(=O)c1ccc([C@@H](O)[C@@H](CO)NC(=O)C(Cl)Cl)cc1
not listed: [5]
inactive: all other assays above

Cc1noc(NS(=O)(=O)c2ccc(N)cc2)c1C
not listed: [5] | [9]
inactive: all other assays above

COc1ncnc(NS(=O)(=O)c2ccc(N)cc2)c1OC
not listed: [5]
inactive: all other assays above

CCC(C)(C)c1ccc(CC(C)CN2C[C@@H](C)O[C@@H](C)C2)cc1 (some centres not stated)
not listed: [5]
inactive: all other assays above
